The full ranking holds about 25,000 sequences; the median of “ln(normalized median fluorescence intensity)” is about 9.3, and the highest 2% start at about 10. The entries come from a sample that favours the highest values as a whole.

The assay relates to PF3D7_0420300 AP2 domain 1 (GST-tagged). Briefly: gcPBM binding intensity (ln(normalized median fluorescence intensity)); higher = stronger DNA binding. The method in brief:
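An Agilent 4 × 180k array of primer-extended double-stranded 36-bp intergenic genomic probes, with negative controls, was incubated for 1 h with GST-tagged P. falciparum DNA-binding domains expressed in E. coli. Alexa488 anti-GST antibody detected bound protein, scanned at 488 nm. Binding intensity is the highest Masliner-normalised natural-log median intensity across replicate spots of either probe orientation.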
As for “AGAAAAAACAAAAGAGAAATGAAAAAAAAAAAAAAA [XGTACX_negctrl_site482]”, the “gcPBM binding intensity (ln)” value came out at 8.87.

With “TGAGAGTTCTCATATGCACACAAAAAACTTTCATTT [CACACA_site7898]”, the “gcPBM binding intensity (ln)” value came to 9.28.

For the sequence “TAAATATATATTATATGTACTTATATATATATATAT [XGTACX_site4448]”, the “gcPBM binding intensity (ln)” value worked out at 9.13.

As for “TTATTTAAACAAATCACACACAAATATATATACATA [CACACA_site2019]”, the “gcPBM binding intensity (ln)” value was 9.71.

Turning to “TTATCCTTGTAACAATGTACACATTATTTAATACTT [XGTACX_site1830]”, the “gcPBM binding intensity (ln)” value is 9.29.

Turning to “TTGTAAGAAAAACACACACACACATATATATATATA [CACACA_site795]”, the “gcPBM binding intensity (ln)” value came to 9.95.

“TCTTATAAACTCTGCACACATAATATATTAAATGAG [CACACA_site1936]”: the “gcPBM binding intensity (ln)” value is 9.31.

For the sequence “AGCTATAATAAATATACACACATATATAAATATGTA [CACACA_site6583]”, the “gcPBM binding intensity (ln)” value was 9.37.

“ATTATATAATTGTCTTCACACACACCGATATATATA [CACACA_site8883]”: the “gcPBM binding intensity (ln)” value worked out at 9.93.

Regarding “TATTTTATTTTTTTATGTACACAAAAAAAAAAAAAA [XGTACX_site945]”, the “gcPBM binding intensity (ln)” value was found to be 8.63.

Take “ATAATTTAAAAACATTGTACATTAATATATATGTAT [XGTACX_site8970]”: the “gcPBM binding intensity (ln)” value stood at 9.12.

“TTATTACGAACTCTGCAACATATATAAATAAATAAA [CACACA_negctrl_site44]”: the “gcPBM binding intensity (ln)” value was determined as 8.86.

Regarding “ATGGATTATACGTGCACACATATATACCAATAAATA [CACACA_site4524]”, the “gcPBM binding intensity (ln)” value was found to be 9.43.

In the case of “ATATTTTTTTTTTTCACACACATTTAGATTGTATTA [CACACA_site3137]”, the “gcPBM binding intensity (ln)” value stood at 9.86.

For “GACCCCATATACATATGTACATACATAATATATATA [XGTACX_site1817]”, the “gcPBM binding intensity (ln)” value was 9.57.

Regarding “TAAAAGAAATAATATACACACATATATAAAAATAAA [CACACA_site1329]”, the “gcPBM binding intensity (ln)” value worked out at 9.6.

For the sequence “AAAAAAAAAGTATTATGTACATAAAAATAAAAAAAT [XGTACX_site4166]”, the “gcPBM binding intensity (ln)” value was found to be 9.42.

On to “TAGAAGCAGAAACACACACACATACATACACATACA [CACACA_site1467]”, for which the “gcPBM binding intensity (ln)” value stood at 9.99.

“TACATATACAGACACACACACACACCCCCACAAAAA [CACACA_site495]”: the “gcPBM binding intensity (ln)” value came out at 10.3.

Take “TCAAATAATTTGTTGACACACACACCCACATACATA [CACACA_site8717]”: the “gcPBM binding intensity (ln)” value was found to be 9.85.

As to “CATAAATACAGATATACACACATATATATATATATA [CACACA_site4528]”, the “gcPBM binding intensity (ln)” value is 9.45.

On to “TAAATAAAAAAACACACACACATATATATATATATA [CACACA_site2269]”, for which the “gcPBM binding intensity (ln)” value amounted to 9.94.

For “TATATATATATATTATGTACTCATTTATTATCTTTT [XGTACX_site8051]”, the “gcPBM binding intensity (ln)” value was 9.36.

Consider “TTTCTAATTTATATCACACACATATTTATATAGTAA [CACACA_site6813]”, for which the “gcPBM binding intensity (ln)” value turned out to be 9.41.

Consider “ACATTTATATATAATTGTACCCTACATTCTCTTTTT [XGTACX_site189]”, for which the “gcPBM binding intensity (ln)” value was determined as 9.5.

For “TACACAAATATATACATACACACATATATACGCATA [CACACA_site394]”, the “gcPBM binding intensity (ln)” value was found to be 9.79.

With “TGAGTATATAAATACACACACATATATATATTTTAA [CACACA_site5130]”, the “gcPBM binding intensity (ln)” value was determined as 9.61.

In the case of “AAATTTACAATACATTGTACATATTAATAATATTCC [XGTACX_site3646]”, the “gcPBM binding intensity (ln)” value amounted to 9.17.

In the case of “TAAAAATAGTATACAACACACGAGGGAAAATAAAGT [CACACA_site3837]”, the “gcPBM binding intensity (ln)” value came to 10.2.

With “ATATATTATTTCTAGTGTACATACCCATATATAATA [XGTACX_site8902]”, the “gcPBM binding intensity (ln)” value was 9.46.

Consider “TTTTTTTTTTTTTTTGGTACACATTTTGGTTAATGG [XGTACX_site5109]”, for which the “gcPBM binding intensity (ln)” value was determined as 9.06.

As for “TATTAATTATATTTATGTACATAATCATATTATTAT [XGTACX_site7938]”, the “gcPBM binding intensity (ln)” value was 9.37.

Consider “AAATATTAGTAACACAGACACACAAAAAAAAAAAAA [CACACA_site2175]”, for which the “gcPBM binding intensity (ln)” value was determined as 9.5.

As to “CATATACATCCACATACACACATACACCCATACACA [CACACA_site5038]”, the “gcPBM binding intensity (ln)” value was 9.74.

In the case of “AATATATATATATGTACACACTCCAATACATATACA [CACACA_site2682]”, the “gcPBM binding intensity (ln)” value stood at 9.42.

For the sequence “TAATAGTTATAAAATACACACCAGGCATGATAAATG [CACACA_site4335]”, the “gcPBM binding intensity (ln)” value stood at 9.5.

In the case of “ACCTTTGATATATACACACACATAAAAAAAATATAT [CACACA_site6952]”, the “gcPBM binding intensity (ln)” value was found to be 9.93.

Regarding “ATAGTATACGGACACACACACACACCGATATATATA [CACACA_site5032]”, the “gcPBM binding intensity (ln)” value came to 10.3.

For “CATACACGCGGACACACACACACACGCATATATAAC [CACACA_site6427]”, the “gcPBM binding intensity (ln)” value was 10.4.

For the sequence “AGATAAAAAAAGTACACACACACATATATATATATA [CACACA_site3072]”, the “gcPBM binding intensity (ln)” value turned out to be 9.82.

Consider “AAAAAAAACAGACACACACACACATATACATACATA [CACACA_site2665]”, for which the “gcPBM binding intensity (ln)” value turned out to be 10.2.

Regarding “AGCACAGACGGACACACACACATATATATATATATA [CACACA_site4341]”, the “gcPBM binding intensity (ln)” value was 9.88.

Regarding “TACATATATTATTGCACACATATAAAATACCCCCAA [CACACA_site3895]”, the “gcPBM binding intensity (ln)” value came to 9.82.

Regarding “TATATTTAGTAAAAAGGTACCATTCTTATTTATATT [CACACA_negctrl_site1165]”, the “gcPBM binding intensity (ln)” value was found to be 9.13.

The values above are taken from the supplement of paper PMC11417369.
